Screens as filed in PubChem.
CF NFkB inh – cystic fibrosis NF-kB activation inhibition | KKLEB NF-kB-GFP reporter, PAF-induced, GFP fluorescence overnight | inhibition, % at 5 µM | 0.86% of 360,000 active;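 active means at least 50% inhibition at 5 µM, scaled per plate between neutral and stimulator controls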;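 further: PAF is a Pseudomonas aeruginosa culture filtrate used as stimulus; plate controls were PAF-stimulated DMSO wells for no effect and unstimulated DMSO wells for full effect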
ABHD5-PLIN5 inh – inhibitors of human ABHD5-perilipin-5 interaction; Split G. princeps luciferase complementation, luminescence, 4 h; Q00G26+Q8WTS1; inhibition, % at 4 µM; 0.78% of 360,000 active; AID 602281;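 active means inhibition above the mean inhibition across every tested compound plus 3 SD, cut at about 22% in these data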;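 further: 0% = DMSO only wells and the 100% control is not disclosed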
HIF-2a block – HIF-2a inhibition. inhibition, % at 18.8 µM. 0.72% of 360,000 active. 786-0 RCC cells HIF-2a reporter, luciferase luminescence, overnight;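 active means inhibition of the luminescence signal of 40% or more relative to plate controls, in a single-dose primary screen at 18.75 µM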
KKLEB tox – counter-screen for CF NF-kB inhibitors: cytotoxicity. KKLEB CF airway cells viability, ATPlite luminescence, overnight; hits give low values; cells stimulated with P. aeruginosa culture filtrate. activity change (cytotoxicity), % at 5 µM. 0.36% of 360,000 active;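 active means corrected activity change at or below -50% at 5 µM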
TRPM1 prom inh – MITF TRPM1 promoter inhibition in SK-MEL-5 cells; SK-MEL-5 TRPM1 promoter luciferase, 24 h; inhibition, % at 12.5 µM; 0.83% of 330,000 active;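 active means mean inhibition across replicates of 60% or more, whatever share of single replicates reaches that level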
Peg3 promoter – inhibitors of Peg3 promoter; HeLa PEG-Prom luciferase reporter, luminescence, overnight; inhibition, % at 20 µM; 1.7% of 360,000 active; AID 588405;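 active means inhibition of at least 50% at 20 µM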
CF NFkB inh conf – confirmation of cystic fibrosis induced NF-kB inhibitors; 64% of 1,300 active; shares compounds with CF NFkB inh; inhibition, % at 5 µM; KKLEB CF airway cells, PAF-induced NF-kB-GFP fluorescence, overnight; in the data active means inhibition above about 40%;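 further: stimulus PAF is a Pseudomonas aeruginosa filtrate and not platelet activating factor; plate controls were DMSO wells with stimulus for no effect and unstimulated DMSO wells for full effect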
ABHD5-PLIN5 conf – confirmation of human ABHD5-PLIN5 interaction inhibitors; inhibition, % at 4 µM; biochemical ABHD5-PLIN5 interaction, luminescence; 67% of 2,200 active; shares compounds with ABHD5-PLIN5 inh; in the data active means inhibition above about 23%;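 further: 0% = DMSO vehicle wells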
HNF4 split-luc – active in HNF4 split-luciferase counter-screen for ABHD5-PLIN5 inhibitors; shares compounds with ABHD5-PLIN5 inh; HNF4 dimerization, luminescence, biochemical; inhibition, % at 4 µM; 77% of 2,200 active;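 active means mean inhibition across replicate wells exceeding the computed hit threshold, cut at about 13% in these data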;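 further: light from luciferase halves that rejoin when HNF4 fusion proteins dimerize; 0% = DMSO only wells and the 100% control is not given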
Mdm2-MdmX confirm – confirmation of inhibitors of human Mdm2/MdmX interaction, set 2. shares compounds with HIF-2a block. SaOS-2 split-luciferase Mdm2/MdmX complementation, luminescence. inhibition, % at 8 µM. 99% of 740 active. AID 504601;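 active means mean inhibition of the luminescence signal across two replicates at or above 26 percent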
Target sequence (O15151 whole entry, looked up): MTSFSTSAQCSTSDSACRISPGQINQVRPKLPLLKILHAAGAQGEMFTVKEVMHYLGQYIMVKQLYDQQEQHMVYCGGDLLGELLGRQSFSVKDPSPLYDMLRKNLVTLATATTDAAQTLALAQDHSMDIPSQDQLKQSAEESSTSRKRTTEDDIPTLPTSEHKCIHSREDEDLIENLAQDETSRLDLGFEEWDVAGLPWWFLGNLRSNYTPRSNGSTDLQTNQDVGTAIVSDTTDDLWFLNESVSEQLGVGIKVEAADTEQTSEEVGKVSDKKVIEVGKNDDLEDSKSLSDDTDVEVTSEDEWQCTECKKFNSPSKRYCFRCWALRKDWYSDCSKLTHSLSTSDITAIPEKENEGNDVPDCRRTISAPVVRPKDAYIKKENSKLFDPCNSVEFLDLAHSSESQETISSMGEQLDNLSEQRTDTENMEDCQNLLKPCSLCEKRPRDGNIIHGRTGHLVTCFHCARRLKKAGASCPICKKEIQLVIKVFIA
Target sequence (Q00987 whole entry, looked up): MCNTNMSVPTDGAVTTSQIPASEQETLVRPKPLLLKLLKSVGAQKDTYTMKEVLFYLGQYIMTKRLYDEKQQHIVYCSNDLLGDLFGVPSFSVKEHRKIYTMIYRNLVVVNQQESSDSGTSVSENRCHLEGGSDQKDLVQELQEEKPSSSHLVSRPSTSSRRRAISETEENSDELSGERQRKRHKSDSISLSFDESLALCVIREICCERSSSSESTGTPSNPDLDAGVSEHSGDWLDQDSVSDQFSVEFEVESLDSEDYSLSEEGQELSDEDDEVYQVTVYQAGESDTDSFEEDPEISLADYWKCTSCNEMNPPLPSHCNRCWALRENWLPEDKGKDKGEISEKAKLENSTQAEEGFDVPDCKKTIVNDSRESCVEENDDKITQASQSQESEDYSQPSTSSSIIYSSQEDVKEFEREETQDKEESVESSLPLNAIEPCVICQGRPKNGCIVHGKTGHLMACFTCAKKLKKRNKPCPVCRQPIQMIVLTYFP
HIF-2a conf – confirmation of HIF-2a inhibitors; shares compounds with HIF-2a block; 786-0 RCC cells, HIF-2a luciferase reporter luminescence, overnight; inhibition, % at 18.8 µM; 56% of 1,800 active;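 active means mean inhibition across four replicates of at least 40 percent at the single tested concentration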
HIF-1a cs – HIF-1a inhibition counter-screen for HIF-2a hits; shares compounds with HIF-2a block; MiaPaCa-2 HIF-1a luciferase reporter, desferoxamine, overnight; inhibition, % at 18.8 µM; 72% of 1,800 active; AID 651589;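 active means mean inhibition of the reporter signal across four replicates at the single tested dose of 50% or more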
* hit, by the source's call; / = not tested or not shown. Only some compounds are listed: those with a hit (about 3.1% of all), similar ones and a draw of the others.

SMILES	CF NFkB inh	ABHD5-PLIN5 inh	HIF-2a block	KKLEB tox	TRPM1 prom inh	Peg3 promoter	CF NFkB inh conf	HIF-2a conf	HIF-1a cs	others
CCCCn1c(N)c(N(C)C(=O)c2c(C)nn(-c3ccccc3)c2C)c(=O)[nH]c1=O	-3	-2	-1	-8	7	-18	/	/	/
O=C(Cn1cnc2c(cnn2-c2ccc(F)cc2)c1=O)NCc1ccco1	-5	1	-14	-4	8	-14	/	/	/
CC(=O)Nc1cccc(C(=O)/C=C/c2ccc(Br)cc2)c1	78*	79*	92*	-16	39	101*	-69	16	105*	ABHD5-PLIN5 conf=94*;HNF4 split-luc=88*;Mdm2-MdmX confirm=103*
COc1ccc(-c2cnc3c(NC=O)cc(-c4ccc(C(=O)N5CCOCC5)cc4)cn23)cc1OC	57*	-3	41*	-35	/	35	63*	45*	69*
O=[N+]([O-])c1cccnc1N1CCN(Cc2ccc3c(c2)OCO3)CC1	4	8	-19	0	-7	-47	/	/	/
O=Nc1c(O)n(Cc2ccccc2)c2ccccc12	18	-8	14	10	13	18	/	/	/
COc1ccccc1CNS(=O)(=O)c1cc(CN2C(=O)c3cccnc3C2=O)ccc1OC	12	2	11	9	1	13	/	/	/
COc1ccc(C(=O)/C=C2/C(=O)Nc3ccccc32)c(OC)c1	84*	69*	91*	-40	46	103*	29	64*	88*	ABHD5-PLIN5 conf=95*;HNF4 split-luc=98*
CNC(=O)c1c(NC(=O)C2=COCCO2)sc2c1CCCC2	-29	-13	-52	26	-16	-23	/	/	/
Cn1nnnc1Sc1ncnc2scc(-c3ccc(C#N)cc3)c12	77*	11	90*	-48	92*	103*	3	94*	107*	Mdm2-MdmX confirm=103*
O=C(O)c1ccccc1Nc1ccc([N+](=O)[O-])cc1	-13	-7	-136	4	0	-103	/	/	/
Cc1ccc2nc(NC(=O)CCCc3nc4ccccc4s3)sc2c1	1	-12	-122	7	10	-207	/	/	/
COc1ccc(-c2cn[nH]c2-c2ccc(OCc3ccccc3)cc2O)cc1	70*	-4	10	-14	-3	17	89*	/	/	Mdm2-MdmX confirm=90*
Cc1ccc2c(c1)CCCN2CC(=O)Nc1cccc(S(=O)(=O)N2CCCC2)c1	-7	-4	8	2	19	7	/	/	/
COc1ccc2[nH]c(=O)c(CN(Cc3ccco3)Cc3nnnn3Cc3ccccc3)cc2c1	-13	20	-1	15	2	21	/	/	/
Cc1nc2ccccn2c1C(=O)/C=C/c1cccc([N+](=O)[O-])c1	71*	5	75*	1	71*	102*	2	2	33
C/C=N/NC(=O)c1cc(Br)ccc1O	20	3	9	-4	5	-14	/	/	/
CC1CCN(C(=O)c2[nH]cnc2C(=O)N2CCN(C(=O)OC(C)(C)C)CC2)CC1	1	4	10	11	7	0	/	/	/
CCOc1ccc(-n2c(C)c(C(C)=O)c3cc(OC(C)=O)ccc32)cc1	76*	0	22	2	/	26	87*	/	/	Mdm2-MdmX confirm=89*
Cn1c(SC2=CS(=O)(=O)c3ccccc32)nc2ccccc21	91*	-5	91*	-27	65*	99*	98*	-9	77*
COc1ccc(S(=O)(=O)N2CCCCCC2)cc1NC(=O)c1c2c(nc3ccccc13)CCN(Cc1ccccc1)C2	-8	7	12	-15	1	43	/	/	/
CC1=C(C(=O)OCc2ccc3c(c2)OCO3)C(c2cccc([N+](=O)[O-])c2)NC(=O)N1 (stereo not given)	74*	2	23	-12	-5	41	68*	/	/	Mdm2-MdmX confirm=74*
COc1ccc(-n2c(C)c(C(C)=O)c3cc(O)ccc32)cc1	69*	-1	13	-6	1	7	86*	/	/	Mdm2-MdmX confirm=87*
C=C1C(=O)[C@@]23[C@H](O)C[C@@H]4C(C)(C)CC[C@H](O)[C@]4(C)[C@@H]2C[C@H](O)[C@@H]1[C@H]3O	68*	80*	41*	20	42	43	56*	37	91*	ABHD5-PLIN5 conf=89*;HNF4 split-luc=99*
C=CCOc1ccccc1C(=O)/C=C1/C(=O)Nc2ccccc21	92*	85*	80*	-49	7	76*	37	32	55*	ABHD5-PLIN5 conf=95*;HNF4 split-luc=97*
SMILES	CF NFkB inh	ABHD5-PLIN5 inh	HIF-2a block	KKLEB tox	TRPM1 prom inh	Peg3 promoter	CF NFkB inh conf	HIF-2a conf	HIF-1a cs	others
COc1ccc(NC(=O)COC(=O)c2ccc(-n3cnnn3)cc2)c([N+](=O)[O-])c1	19	-4	15	3	4	-2	/	/	/
CN(Cc1ccc(F)cc1)C(=O)C(Cc1ccccc1)NC(=O)c1ccccc1 (stereo not given)	-13	-8	15	1	6	35	/	/	/
CCOC(=O)C1(O)CC(C)=NN1C(=O)c1cccc(Cl)c1 (stereo not given)	9	1	19	-7	5	7	/	/	/
C[C@H](CO)N1C[C@H](C)[C@H](CN(C)C(=O)c2ccc3ccn(C)c3c2)OCc2cnnn2CCCC1=O	10	-6	4	-27	/	3	/	/	/
Cc1ccc(NC(=O)c2ccccc2OCC(=O)c2ccc(F)cc2)cc1	37	6	2	-45	-12	12	/	/	/
COc1ccc(-c2cc(=O)oc3c(C)c(O)ccc23)cc1	83*	-2	17	15	-9	40	92*	/	/	Mdm2-MdmX confirm=92*
CC(=O)OCCCNc1cc(Sc2ccc(Cl)cc2)c2nonc2c1[N+](=O)[O-]	70*	-1	79*	-8	75*	103*	53*	-9	97*
COC(CN(C(=O)CCl)C(C(=O)NC1CCCCC1)c1ccccc1C)OC (stereo not given)	54*	0	47*	-41	27	64*	-6	10	84*
